Screening data as filed in PubChem.
C8 TRAIL sens: viability loss with TRAIL in NB7+C8 cells, primary screen, TRAIL sensitizer project, cell-based, ATPlite luminescence; AID 624354, 2012; actives 1% (n = 360,000); inhibition (viability loss, TRAIL sensitization), % at 10 µM;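 active means compounds causing at least 50% loss of cell viability in the single-dose screen, relative to plate controls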
SENP7 inh: SENP7 protease inhibitors, primary screen, biochemical, luminescence, uHTS. actives 1.5% (n = 330,000). inhibition, % at 5 µM. recombinant SENP7, Z-RLRGG-aminoluciferin luminescence, 40 min. AID 434973, 2010;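 active means inhibition above about 50% at the single test dose, limit read from the data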;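 further: plate controls were DMSO with enzyme for no effect and no enzyme buffer wells for full effect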
Target sequence (Q9BQF6 706-1050 limits assumed): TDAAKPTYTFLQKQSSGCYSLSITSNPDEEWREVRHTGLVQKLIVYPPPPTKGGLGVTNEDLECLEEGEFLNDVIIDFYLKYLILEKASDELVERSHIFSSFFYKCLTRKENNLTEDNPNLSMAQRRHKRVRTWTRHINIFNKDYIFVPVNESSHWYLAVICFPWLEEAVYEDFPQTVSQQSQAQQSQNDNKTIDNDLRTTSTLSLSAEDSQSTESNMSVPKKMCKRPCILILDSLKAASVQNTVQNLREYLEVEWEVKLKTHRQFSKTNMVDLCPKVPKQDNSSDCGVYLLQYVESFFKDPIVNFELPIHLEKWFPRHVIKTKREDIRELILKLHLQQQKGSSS
SENP8 block-1: SENP8 protease inhibitors, primary screen, biochemical, luminescence | actives 1.2% (n = 330,000) | Sentrin-specific protease 8 (Homo sapiens), Q96LD8 | purified SENP8, Z-RLRGG-aminoluciferin cleavage | inhibition, % at 10 µM; in the data active means inhibition above about 50%
Target sequence (Q96LD8 whole entry, looked up): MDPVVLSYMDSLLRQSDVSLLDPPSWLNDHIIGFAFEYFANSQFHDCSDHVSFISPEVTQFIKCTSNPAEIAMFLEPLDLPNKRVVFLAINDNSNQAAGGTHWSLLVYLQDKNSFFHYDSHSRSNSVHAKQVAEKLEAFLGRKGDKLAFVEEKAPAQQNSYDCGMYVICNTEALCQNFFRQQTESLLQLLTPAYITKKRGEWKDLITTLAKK
SENP8 block-2: human SENP8 protease inhibitors, primary screen, biochemical, fluorescence, Nedd8 protein substrate, uHTS. Sentrin-specific protease 8 (Homo sapiens), Q96LD8. recombinant SENP8. inhibition, % at 20 µM. actives 0.64% (n = 360,000). AID 602440, 2012; in the data active means inhibition mostly above about 40%, no sharp cut-off; inactive means mostly below about 27%
SENP6 inh: SENP6 protease inhibitors, primary screen, biochemical, luminescence, uHTS | actives 1.8% (n = 330,000) | AID 2599, 2010 | inhibition, % at 10 µM | Recombinant SENP6 catalytic domain, aminoluciferin luminescence;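 active means inhibition above about 50% at the single tested dose, limit read from the data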;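 further: plate controls were DMSO wells with enzyme for no effect and DMSO wells lacking enzyme for full effect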
PPC-1+TRAIL kill: compounds killing PPC-1 cancer cells with TRAIL present, primary screen, TRAIL potentiator project, ATPLite luminescence, uHTS. PPC-1 cells + TRAIL, ATPLite viability luminescence. cell killing (% activity), % at 4 µM or 5 µM. actives 0.41% (n = 220,000). AID 1443, 2008;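 active means cell killing above 50% in the first pass at 4 µM, then a duplicate retest at 5 µM averaging 50% or more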;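 further: plate controls were cells with TRAIL plus DMSO for no effect and medium-only wells lacking cells for full effect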
SENP8 confirm: SENP8 protease inhibitors, retest, confirmation, biochemical, luminescence, single concentration; actives 40% (n = 6,200); AID 488912, 2010; inhibition, % at 12.5 µM; shares compounds with SENP7 inh; Recombinant SENP8, Z-RLRGG-aminoluciferin luminescence, 60 min;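 active means mean inhibition across replicates above about 50%, limit read from the data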
SENP6 confirm: SENP6 protease inhibitors, confirmation, biochemical, luminescence, single concentration; actives 58% (n = 6,200); inhibition, % at 12.5 µM; shares compounds with SENP7 inh; AID 488915, 2010; recombinant SENP6, Z-RLRGG-aminoluciferin luminescence
SENP7 confirm: SENP7 protease inhibitors, retest, confirmation, biochemical, luminescence, single concentration. shares compounds with SENP7 inh. recombinant SENP7, Z-RLRGG-aminoluciferin luminescence, 40 min. inhibition, % at 12.5 µM. actives 69% (n = 6,200). AID 488917, 2010
Casp3 SENP sel: caspase-3 protease inhibitors, confirmation, selectivity assay for SENP inhibitor project, biochemical, single concentration; shares compounds with SENP7 inh; purified caspase-3, Z-DEVD-aminoluciferin luminescence, 60 min; inhibition, % at 12.5 µM; actives 60% (n = 6,200);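 active means mean inhibition above about 50%, limit read from the data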;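 further: plate controls were enzyme with DMSO for no effect and wells without caspase-3 for full effect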
Luc interf: luminescence interference (SENP counter-screen); shares compounds with SENP7 inh; Pre-incubated SENP8/Z-RLRGG-aminoluciferin, luciferase luminescence interference; inhibition, % at 12.5 µM; actives 39% (n = 6,200); AID 488919;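 active means mean inhibition above about 50% when retested at one dose, limit read from the data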;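 further: plate controls were DMSO wells with completed reaction for no effect and substrate without enzyme for full effect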
* = called active by the depositor. Most compounds without a hit are left out; they make up all but 3% or so of the library.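 How the source made its calls, unless noted: active means mean inhibition above about 50% in the one-dose retest (limit read from the data); inactive means the rest.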

`COc1ccccc1CNC(=O)C1CCN(S(=O)(=O)c2ccc(N3CCCC3=O)cc2)CC1` gave C8 TRAIL sens -6, SENP7 inh 7, SENP8 block-1 -11, SENP8 block-2 12 and SENP6 inh 7.
Screening O=C(OCc1ccc(Cl)c(Cl)c1)c1cccnc1Cl returned C8 TRAIL sens -17, SENP7 inh 3, SENP8 block-1 7, SENP8 block-2 12 and SENP6 inh 37.
For C[C@H](NC(=O)OC(C)(C)C)C(=O)N/N=C/c1ccc2nccnc2c1 the results were C8 TRAIL sens -10, SENP7 inh -2, SENP8 block-1 -10, SENP8 block-2 -33, SENP6 inh -28 and PPC-1+TRAIL kill 1.
Screening CCOC(=O)/C(=C/c1ccc(N2CCC(c3ccccc3)=N2)cc1)C(C)=O returned C8 TRAIL sens 36, SENP8 block-2 -394 and PPC-1+TRAIL kill 35.
For CCCc1cnc(Nc2nc(C(N)Cc3ccc(C(F)(F)F)cc3)cs2)nc1 (stereo not given) the results were C8 TRAIL sens 33 and SENP8 block-2 11.
For CC(=O)N(C)c1ccc(NC(=O)Nc2ccccc2C)cc1 the results were C8 TRAIL sens 15, SENP7 inh 58*, SENP8 block-1 33, SENP8 block-2 16, SENP6 inh 63*, PPC-1+TRAIL kill 12, SENP8 confirm 40, SENP6 confirm 41, SENP7 confirm 79*, Casp3 SENP sel 83* and Luc interf 63*.
O=c1oc(CCCO)cc2ccc(/C=C/c3cccc([N+](=O)[O-])c3)cc12 was read as C8 TRAIL sens 7, SENP7 inh 61*, SENP8 block-1 2, SENP8 block-2 -24, SENP6 inh 21, SENP8 confirm 8, SENP6 confirm 17, SENP7 confirm 30, Casp3 SENP sel 30 and Luc interf 4.
Screening CCOC(=O)/C=C(\C)N1N=C(c2ccccc2)CC1c1ccccc1 (stereo not given) returned C8 TRAIL sens -2, SENP7 inh 21, SENP8 block-1 21, SENP8 block-2 -98, SENP6 inh 52*, PPC-1+TRAIL kill 20, SENP8 confirm 9, SENP6 confirm 35, SENP7 confirm 75*, Casp3 SENP sel 29 and Luc interf 28.
`O=C1c2ccccc2C(=O)C1(CO)c1ccccc1` gave C8 TRAIL sens 3, SENP7 inh 15, SENP8 block-1 31, SENP8 block-2 18, SENP6 inh 56*, PPC-1+TRAIL kill 7, SENP8 confirm 38, SENP6 confirm 50*, SENP7 confirm 82*, Casp3 SENP sel 77* and Luc interf 48.
`Cc1ccc(-n2nnnc2CN2CCCCC2)cc1` gave C8 TRAIL sens -8, SENP7 inh -1, SENP8 block-1 5, SENP8 block-2 10, SENP6 inh 0 and PPC-1+TRAIL kill -2.
O=[N+]([O-])c1ccc2nc(-c3ccccc3)oc2c1 was read as C8 TRAIL sens -11, SENP7 inh 71*, SENP8 block-1 63*, SENP8 block-2 19, SENP6 inh 77*, PPC-1+TRAIL kill 8, SENP8 confirm 54*, SENP6 confirm 59*, SENP7 confirm 78*, Casp3 SENP sel 70* and Luc interf 22.
Screening COCCCN=Cc1c(C)[nH]n(-c2ccc(Br)c(C)c2)c1=O returned C8 TRAIL sens 16, SENP7 inh 38, SENP8 block-1 4, SENP8 block-2 6, SENP6 inh 53*, PPC-1+TRAIL kill -1, SENP8 confirm -3, SENP6 confirm -6, SENP7 confirm 46, Casp3 SENP sel 26 and Luc interf 34.
O=C(N/N=C1\CCCc2ccccc21)c1ccccc1Cl was read as C8 TRAIL sens -3, SENP7 inh 4, SENP8 block-1 -1, SENP8 block-2 6, SENP6 inh 18 and PPC-1+TRAIL kill 6.
For O=c1c2sc(-c3ccccc3)cc2nc2n1CCCCC2 the results were C8 TRAIL sens 18, SENP7 inh 43, SENP8 block-1 37, SENP8 block-2 22, SENP6 inh 54*, PPC-1+TRAIL kill 8, SENP8 confirm 38, SENP6 confirm 37, SENP7 confirm 74*, Casp3 SENP sel 47 and Luc interf 54*.
`O=C1c2ccccc2C(=O)N1CCOc1ccccc1` gave C8 TRAIL sens -3, SENP7 inh 47, SENP8 block-1 18, SENP8 block-2 11, SENP6 inh 60*, SENP8 confirm 40, SENP6 confirm 36, SENP7 confirm 73*, Casp3 SENP sel 59* and Luc interf 52*.
Screening CC(=O)OCC(=O)Nc1ccc([N+](=O)[O-])cc1Cl returned C8 TRAIL sens -11, SENP7 inh 6, SENP8 block-1 -2, SENP8 block-2 12, SENP6 inh 7 and PPC-1+TRAIL kill 13.
Screening Cc1cccc[n+]1CC(=O)/C=C1\N(C)c2ccccc2C1(C)C returned C8 TRAIL sens 32, SENP7 inh -6, SENP8 block-1 -6, SENP8 block-2 24, SENP6 inh -14 and PPC-1+TRAIL kill 13.
`CN(N=Nc1ccc([N+](=O)[O-])cc1)c1ccccc1` gave C8 TRAIL sens 4, SENP7 inh 60*, SENP8 block-1 8, SENP8 block-2 34, SENP6 inh 60*, PPC-1+TRAIL kill -2, SENP8 confirm 7, SENP6 confirm 9, SENP7 confirm 23, Casp3 SENP sel 25 and Luc interf 6.
`CC(C)(C)OC(=O)N1CCC(C(=O)Nc2ccc(C(=O)NC3CC3)cc2)CC1` gave C8 TRAIL sens 2 and SENP8 block-2 4.
